# Assay results taken from PubChem BioAssay (EPA / NIEHS).
# Inconclusive results are not listed. Activity calls are given as the source filed them. How the source made its calls: active means hit-call score of the fitted dose curve at least 0.9, where 1 is the maximum; inconclusive means response in the unintended direction; inactive means score below 0.9.
# Biological target: Glucocorticoid receptor (Homo sapiens) (UniProt P04150)
# Assay: ATG_GR_TRANS: Attagene TRANS-FACTORIAL HepG2 Assay for human Glucocorticoid Receptor (GR) (AID 2282978);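 further: activators score as hits since higher reporter transcript over DMSO is fitted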
# Conditions: HepG2 Attagene TRANS GR reporter, mRNA transcription
# Procedure: ATG_TRANS is a cell-based, multiplexed-readout assay that uses HepG2, a human liver cell line, with measurements taken at 24 hours after chemical dosing in a 24-well plate.ATG_GR_TRANS is one of 30 assay component(s) measured or calculated from the ATG_TRANS assay. It is designed to make measurements of mRNA induction, a form of inducible reporter, as detected with fluorescence intensity signals by Reverse transcription polymerase chain reaction (RT-PCR) and Capillary electrophoresis technology.Data from the assay component ATG_GR_TRANS was analyzed into 1 assay endpoint. This assay endpoint, ATG_GR_TRANS, was analyzed in the positive analysis fitting direction relative to DMSO as the negative control and baseline of activity. Using a type of inducible reporter, measures of mRNA for gain-of-signal activity can be used to understand the reporter gene at the transcription factor-level as they relate to the gene NR3C1. Furthermore, this assay endpoint can be referred to as a primary readout, because this assay has produced multiple assay endpoints where this one serves a reporter gene function. To generalize the intended target to other relatable targets, this assay endpoint is annotated to the nuclear receptor intended target family, where the subfamily is steroidal.
# Human liver HepG2 cells are transiently transfected with multiple reporter transcription units (MRTUs) in 6-well plates using FuGene 6 reagent (Roche; 3 ml FuGene/1 mg DNA). The MRTU constructs are regulated by a cis-regulating element (promoter). […] A major difference between the CIS and TRANS system is that in CIS activities of endogenous TFs are measured, whereas the TRANS assay evaluates changes in activities of exogenous, chimeric NR-Gal4 proteins. […] At the end of 24 hour incubation, total RNA was isolated using TriZol reagent (Invitrogen). The isolated RNA is then reverse-transcribed using oligo(dT) primer and Mo-MLV reverse transcriptase (Invitrogen) with DNAse I (Ambion) treatment for 30 min. The one-tenth of the produced cDNA was amplified by PCR using Taq DNA polymerase (Invitrogen) and two reporter sequence-specific primers. The PCR products were fluorescently labeled by primer extension with 6-arboxyfluorescein (6-FAM) 5'-labeled reporter sequence-specific primer (2 min at 95 C, 20 s at 68 C and 10 min at 72 C) and these products were digested with 5U of HpaI (New England Biolabs) for 2h at 37 C. The fragments were purified using Qiaquick PCR columns (Qiagen), analyzed on an ABI 3130xL genetic analyzer (Applied Biosystems) with peak positions identified by using a set of X-rhodamine (ROX)-labeled MapMarker1000 molecular weight standards (BioVentures). The raw capillary electrophoresis data was processed using Attagraph software (Attagene).
# Chain of Glucocorticoid receptor (Homo sapiens) (P04150 whole entry, looked up): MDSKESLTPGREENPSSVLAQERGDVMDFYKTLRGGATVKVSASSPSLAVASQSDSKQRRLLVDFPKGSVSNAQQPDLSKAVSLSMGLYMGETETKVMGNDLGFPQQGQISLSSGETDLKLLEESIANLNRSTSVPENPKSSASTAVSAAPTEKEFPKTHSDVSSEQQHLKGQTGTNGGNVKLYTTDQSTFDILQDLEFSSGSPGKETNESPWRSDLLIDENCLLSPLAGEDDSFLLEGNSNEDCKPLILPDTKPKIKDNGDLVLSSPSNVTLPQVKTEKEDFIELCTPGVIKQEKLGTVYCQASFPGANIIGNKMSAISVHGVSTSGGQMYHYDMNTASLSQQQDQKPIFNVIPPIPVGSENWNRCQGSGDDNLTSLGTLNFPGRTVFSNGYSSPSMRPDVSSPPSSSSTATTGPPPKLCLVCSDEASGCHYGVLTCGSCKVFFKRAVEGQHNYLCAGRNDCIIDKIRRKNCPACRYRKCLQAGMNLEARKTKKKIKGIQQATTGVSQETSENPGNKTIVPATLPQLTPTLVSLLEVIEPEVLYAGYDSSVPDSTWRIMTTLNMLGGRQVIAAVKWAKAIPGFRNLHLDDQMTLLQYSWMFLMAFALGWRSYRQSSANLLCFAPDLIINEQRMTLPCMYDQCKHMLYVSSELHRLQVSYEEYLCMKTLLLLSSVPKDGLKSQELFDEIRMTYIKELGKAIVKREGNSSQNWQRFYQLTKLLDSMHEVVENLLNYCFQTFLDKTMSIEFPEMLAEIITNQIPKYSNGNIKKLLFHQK
row,Structure (SMILES),outcome
1,CCN=C1C=CC(=C(c2ccc(N(CC)CC)cc2)c2ccc(N(CC)CC)cc2)c2ccccc21,inactive
2,CCCCCCCC/C=C\CCCCCCCC(=O)N(C)CC(=O)O,inactive
3,CC(C)=CCCC(C)O (stereo not given),inactive
4,FC(F)(F)C(F)(F)C(F)(F)C(F)(F)C(F)(F)C(F)(F)CC[Si](Cl)(Cl)Cl,inactive
5,O=C(O)C(F)(F)C(F)(F)C(F)(F)C(F)(F)C(F)(F)C(F)(F)C(F)F,inactive
6,FC(F)(F)C(F)(F)C(F)(F)C(F)(F)C(F)(F)C(F)(F)C(F)(F)CCI,inactive
7,CC(C)(C)c1cc(CCC(=O)NCCCCCCNC(=O)CCc2cc(C(C)(C)C)c(O)c(C(C)(C)C)c2)cc(C(C)(C)C)c1O,inactive
8,COC(F)(C(F)F)C(F)(F)F (stereo not given),inactive
9,O=c1[nH]cccc1O,inactive
10,C=C(C)C(=O)OCC(F)(F)C(F)(F)C(F)(F)C(F)F,inactive
11,C[C@]12CC[C@H]3C(=CCc4cc(O)ccc43)[C@@H]1CCC2=O,inactive
12,OCC(F)(F)C(F)(F)C(F)(F)C(F)(F)C(F)(F)C(F)(F)C(F)(F)C(F)(F)CO,inactive
13,OCCCC(F)(F)C(F)(F)C(F)(F)C(F)(F)C(F)(F)C(F)(F)C(F)(F)C(F)(F)F,inactive
14,CCOCN(C(=O)CS(=O)(=O)O)c1c(C)cccc1CC,inactive
15,CC1CCCCC1,inactive
16,Cc1ccc2c(c1)OCC(=O)CO2,inactive
17,CC(C)CC=C(C=O)c1ccccc1,inactive
18,Cc1cnccn1,inactive
19,CC1=CCC2C(=O)OC(=O)C2C1 (stereo not given),inactive
20,CCc1cc(Cc2cc(CC)c(N)c(CC)c2)cc(CC)c1N,inactive

row,Structure (SMILES),outcome
1,C=C(C)CCCC,inactive
2,CCCCCCCCCCCCC[N+](C)(C)Cc1ccccc1,inactive
3,CCOC(OCC)OCC,inactive
4,CCC(Cc1c(I)cc(I)c(N)c1I)C(=O)O (stereo not given),inactive
5,CCCCC(CC)COC(=O)c1ccc(N(C)C)cc1 (stereo not given),inactive
6,OCCCCl,inactive
7,Cc1ccc([N+](=O)[O-])c(C)c1,inactive
8,OCC(O)CC(F)(F)C(F)(F)C(F)(F)C(F)(F)F (stereo not given),inactive
9,O=S(=O)(O)CCC(F)(F)C(F)(F)C(F)(F)C(F)(F)F,inactive
10,CCc1ccc(C)nc1,inactive
11,C=CC(=O)OCC(F)(F)C(F)(F)C(F)(F)COC(=O)C=C,inactive
12,CC(C)Nc1ccc(NC(C)C)c2c1C(=O)c1ccccc1C2=O,inactive
13,OCC1CCCO1 (stereo not given),inactive
14,Nc1cc([N+](=O)[O-])cc(Cl)c1O,inactive
15,c1ccc(C[P+](c2ccccc2)(c2ccccc2)c2ccccc2)cc1,inactive
16,Cc1ccc(O)c(-n2nc3ccccc3n2)c1,inactive
17,OC(O)C(F)(F)C(F)(F)F,inactive
18,Cc1ccc(O)cn1,inactive
19,CC(C)(C)c1cc(Cc2cc(C(C)(C)C)c(O)c(C(C)(C)C)c2)cc(C(C)(C)C)c1O,inactive
20,Nc1c(Br)cc([N+](=O)[O-])cc1Br,inactive
